PubChem BioAssay (Tox21)
Records with an inconclusive call do not appear. Active and inactive are the calls of the source. Unless noted, the call rests on the fitted dose curve; in most records, active means well fitted curve in the direction sought with a large enough effect in the repeat runs; inconclusive means weak or mixed curves; inactive means no such curve, though single readings can be large; an effect the other way counts as inactive or inconclusive.

Columns and labels:
[1] = qHTS assay for small molecule agonists of the p53 signaling pathway (AID 651631; calls by dose curve; further: nearly all actives have a fitted effect of over 15% in size)
Procedure, shortened: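 Stably transfected HCT-116 cells (beta-lactamase behind p53 response elements) get compounds after a 5 h settling period; 16 h later at 37 °C, FRET substrate is loaded and fluorescence read after 2 h.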

[2] = qHTS assay for small molecules that induce genotoxicity in human embryonic kidney cells expressing luciferase-tagged ATAD5 (AID 651632); further: nearly all actives have a fitted effect of over 15% in size
Procedure, shortened: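 Luminescent reporter readout, HEK293T ATAD5-luc line: 16 hr drug exposure (37C, 5% CO2) followed by Amplite, 30 min RT.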

[3] = qHTS assay for small molecule agonists of the p53 signaling pathway - cell viability (AID 651633; calls by dose curve;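 further: p53RE-bla HCT reporter cells with a stable beta-lactamase p53 reporter; series mostly up to about 83 µM; nearly all actives have a fitted effect of over 30% in size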)
Procedure, shortened: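 p53RE-bla cells were treated with compound for 16 hours at 37 C. Cytotoxicity was then measured as CellTiter-Glo luminescence after 30 min at room temperature.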

[4] = qHTS assay for small molecules that induce genotoxicity in human embryonic kidney cells expressing luciferase-tagged ATAD5 - cell viability (AID 651634; calls by dose curve; further: nearly all actives have a fitted effect of over 25% in size)
Procedure, shortened: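 Viability read: CellTiter-Fluor fluorescence, 30 min at 37C. Cells: HEK293T, luciferase-tagged ATAD5. Exposure: 15.5 hr, 37C, 5% CO2, compound or DMSO vehicle.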

[5] = qHTS assay for small molecule disruptors of the mitochondrial membrane potential - cell viability (AID 720634; calls by dose curve;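 further: human HepG2 liver cancer cells; series mostly up to about 83 µM; nearly all actives have a fitted effect of over 20% in size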)
Procedure, shortened: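 HepG2, 1 hr compound, 37 C. ATP luminescence via CellTiter-Glo, 30 min RT, same well as m-MPI.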

[6] = qHTS assay to test for compound auto fluorescence at 590 nm (red) in HepG2 cells (AID 720674)
Procedure, shortened: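 Seeding: 2,000 HepG2 cells/well, MEM/10% FBS, overnight 37 C. Dosing: compound vs DMSO. Incubation: 1 hr, 37 C, 5% CO2. Read: fluorescence 540 ex/590 em, Rose Bengal sodium as red reference.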

[7] = qHTS assay to test for compound auto fluorescence at 535 nm (green) in HepG2 cells (AID 720675)
[8] = qHTS assay to test for compound auto fluorescence at 460 nm (blue) in HEK293 cells (AID 720678)
Procedure, shortened: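 HEK293, 2,000 cells/well, 10% dialyzed FBS; attach 4-5 hr 37C; pin compound or DMSO; o/n 37C/5% CO2; fluorescence 405/460 nm; triamterene-equivalent units.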

[9] = qHTS assay to test for compound auto fluorescence at 590 nm (red) in HEK293 cells (AID 720679)
Procedure, shortened: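 Intensity at 540nm excitation and 590nm emission is reported as Rose Bengal sodium-equivalent autofluorescence. Measurements followed overnight exposure (37C, 5% CO2) of HEK293 cells, 2,000 per well, to 23 nL compound.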

[10] = qHTS assay to test for compound auto fluorescence at 535 nm (green) in HEK293 cells (AID 720680)
[11] = qHTS assay to test for compound auto fluorescence at 460 nm (blue) in HEK293 cell free culture (AID 720681)
Procedure, shortened: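 Compounds were added to cell-free DMEM with 10% FBS and fluorescence read directly. The blue channel used 405 nm excitation and 460 nm emission, with triamterene as the reference fluorophore.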

[12] = qHTS assay to test for compound auto fluorescence at 535 nm (green) in HEK293 cell free culture (AID 720682)
Procedure, shortened: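 Using fluorescein as calibrant, autofluorescence was quantified at 485/535 nm in cell-free DMEM containing 10% FBS after pintool addition of compound or vehicle.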

[13] = qHTS assay to test for compound auto fluorescence at 590 nm (red) in HEK293 cell free culture (AID 720683)
Procedure, shortened: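 Cell-free wells of DMEM with 10% FBS received compound, and intrinsic fluorescence was read at excitation/emission 540/590 nm. Values expressed as equivalence to Rose Bengal sodium.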

[14] = qHTS assay to test for compound auto fluorescence at 590 nm (red) in HepG2 cell free culture (AID 720684)
Procedure, shortened: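 Compounds are added to culture medium (MEM, 10% FBS) lacking cells, then fluorescence is read at excitation 540 nm, emission 590 nm, with Rose Bengal sodium as the equivalency standard.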

[15] = qHTS assay to test for compound auto fluorescence at 535 nm (green) in HepG2 cell free culture (AID 720686)
[16] = molecular target: Glucocorticoid receptor (Homo sapiens) (UniProt P04150); test: qHTS assay to identify small molecule agonists of the glucocorticoid receptor (GR) signaling pathway (AID 720691; active means well fitted activation curve with a large enough effect in the signal ratio in the repeat runs, not every such curve was filed as active; the % refers to the signal ratio)
Glucocorticoid receptor (Homo sapiens), sequence (P04150 whole entry, looked up): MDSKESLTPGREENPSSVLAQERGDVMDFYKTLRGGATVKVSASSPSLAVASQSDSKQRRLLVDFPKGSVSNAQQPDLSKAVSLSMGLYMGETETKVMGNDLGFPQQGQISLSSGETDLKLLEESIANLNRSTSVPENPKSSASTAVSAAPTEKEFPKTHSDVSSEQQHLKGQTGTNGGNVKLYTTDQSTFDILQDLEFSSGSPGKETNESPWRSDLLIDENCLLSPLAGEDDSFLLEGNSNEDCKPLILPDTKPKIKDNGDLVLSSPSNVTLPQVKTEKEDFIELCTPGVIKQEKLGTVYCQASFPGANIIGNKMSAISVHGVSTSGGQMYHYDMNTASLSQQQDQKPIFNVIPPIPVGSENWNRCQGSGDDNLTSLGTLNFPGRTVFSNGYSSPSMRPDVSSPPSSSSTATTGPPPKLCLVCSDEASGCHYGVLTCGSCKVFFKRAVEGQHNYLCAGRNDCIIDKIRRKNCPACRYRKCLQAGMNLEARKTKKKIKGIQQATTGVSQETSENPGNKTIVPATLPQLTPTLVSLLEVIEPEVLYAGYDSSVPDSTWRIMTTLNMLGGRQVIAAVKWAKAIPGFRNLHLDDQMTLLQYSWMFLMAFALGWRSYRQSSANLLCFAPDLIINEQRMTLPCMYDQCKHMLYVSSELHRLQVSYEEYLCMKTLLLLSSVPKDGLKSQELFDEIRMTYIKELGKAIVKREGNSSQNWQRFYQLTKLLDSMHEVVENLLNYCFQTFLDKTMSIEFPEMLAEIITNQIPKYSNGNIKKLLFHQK
Procedure, shortened: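 qHTS in GR-bla HeLa cells: 4 h settling at 37 C/5% CO2, 18 h compound incubation at 37 C, 2 h LiveBLAzer B/G FRET substrate at room temperature, fluorescence intensity measured.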

[17] = qHTS assay for small molecule disruptors of the mitochondrial membrane potential (AID 720635)
Procedure, shortened: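 HepG2 cells exposed to compound 1 hr at 37C, then Mito-MPS dye 30 min. Ratio read of aggregate (540/590 nm) versus monomer (490/535 nm) fluorescence.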

[18] = qHTS assay to test for compound auto fluorescence at 460 nm (blue) in HepG2 cells (AID 720687)
Procedure, shortened: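 HepG2 cells in MEM with 10% FBS, attached overnight at 37 C, were exposed to compound or DMSO for 1 hr at 37 C, 5% CO2. Blue fluorescence was read at 405/460 nm, with triamterene as reference fluorophore.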

[19] = molecular target: Glucocorticoid receptor (Homo sapiens) (UniProt P04150); test: qHTS assay to identify small molecule antagonists of the glucocorticoid receptor (GR) signaling pathway (AID 720692; active means well fitted inhibition curve with a large enough effect in the signal ratio in the repeat runs, not every such curve was filed as active; the % refers to the signal ratio)
Procedure, shortened: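 Inhibition of glucocorticoid signalling is measured in HeLa cells with a GRE-controlled beta-lactamase reporter; cells are co-treated with compound and 5 nM dexamethasone (final) for 18 h before FRET substrate readout.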

[20] = qHTS assay to test for compound auto fluorescence at 460 nm (blue) in HepG2 cell free culture (AID 720685)
Procedure, shortened: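 Compound (23 nL) or DMSO pinned into cell-free MEM with 10% FBS; blue fluorescence read at 405/460 nm excitation/emission, expressed as auto-fluorescence equivalency to triamterene.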

Measured: Potency

CC(C(O)c1ccc(O)cc1)N1CCC(Cc2ccccc2)CC1 (stereo not given)
not listed: [17] | [18] | [19] | [20]
inactive: all other assays above

CCOC(=O)C(C)C(C)=O (stereo not given)
not listed: [8] | [19] | [20]
inactive: all other assays above

Nc1cc(S(=O)(=O)O)cc2cc(S(=O)(=O)O)cc(O)c12
not listed: [8] | [11] | [20]
inactive: all other assays above

c1cnc2cc3c(cc2n1)C1CNCC3C1
not listed: [9] | [16] | [18] | [19]
inactive: all other assays above

C=CC(=O)OCCCCCCCC
not listed: [20]
inactive: all other assays above

CCCCOCCOC(=O)c1ccccc1C(=O)OCCOCCCC
not listed: [16] | [17] | [19] | [20]
inactive: all other assays above

O=C(O)c1cc(Cl)cc(Cl)c1
not listed: [19]
inactive: all other assays above
